Source: PubChem BioAssay (NCI)
The panel holds about 83,000 compounds, 20% with a hit somewhere; the sample as a whole holds those more often.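 Activity criterion: percent growth below 10, measured after cells in 96-well plates were exposed to a single compound concentration for 48 hours.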 Values without a mark were called inactive. The source made the active and inactive calls.

How the values were obtained:
Experiment in all cases: NCI-60 one-dose screen, 48 h (100 = growth as untreated, 0 = no growth, -100 = all killed)
Conditions in all cases: 10 µM
BT-549 breast = tested on: BT-549 breast
MDA-MB-435 melanoma = tested on: MDA-MB-435 melanoma
SW-620 colon = tested on: SW-620 colon
MCF7 breast = tested on: MCF7 breast
HCT-116 colon = tested on: HCT-116 colon
HCC-2998 colon = tested on: HCC-2998 colon
KM12 colon = tested on: KM12 colon

| SMILES | growth (BT-549 breast) [%] | growth (MDA-MB-435 melanoma) | growth (SW-620 colon) | growth (MCF7 breast) | growth (HCT-116 colon) | growth (HCC-2998 colon) | growth (KM12 colon) |
| --- | --- | --- | --- | --- | --- | --- | --- |
| CC1CN(Cc2ccccc2)C(=O)NC1=O (stereo unspecified) | 103 | 110% | 110% | 94.8% | 106% | 110% | 113% |
| CCOC(=O)N1C=CC2C=CC1C1C=CC=CC2N1C(=O)OCC (stereo unspecified) | 89.4 | 3.79% (active) | 82% | 76.8% | 94.7% | 82.1% | 84.9% |
| CNc1ncc(-c2ccc(C(F)(F)F)cc2)c(NC2CCCCCC2)n1 | 90.9 | 89.8% | 77.4% | 67.6% | 56% | 91.1% | 74.1% |
| COc1ccc(OC)c2c1C(=O)CC2C (stereo unspecified) | 120 | 102% | 105% | 99.6% | 111% | 113% | 103% |
| CC(=O)c1nc2ccccc2n1CCN1CCN(C)CC1 | 48.1 | -80.2% (active) | 29.6% | 17.8% | 11% | 37.9% | 14.1% |
| COc1ccc2c(c1)C(=O)c1c-2c(OCCN(C)C)nc2ccccc12 | 85.4 | 33.3% | -7.66% (active) | 6.19% (active) | 10.4% | 44.9% | 23.1% |
| O=C(Nc1cccc(-n2cc(-c3ccncc3)c(-c3ccc(O)c(Cl)c3)n2)c1)Nc1cccc(C(F)(F)F)c1 | 13.3 | -35.3% (active) | 13.2% | -6.1% (active) | 5.24% (active) | 20.4% | -14.7% (active) |
| COc1ccc(CN2CCC(N3CCCC3=O)c3cc(Cl)ccc32)cc1 (stereo unspecified) | 67.6 | 119% | 102% | 100% | 96.8% | 105% | 103% |
| COc1cc2cc3c(nc2cc1OC)CCN3Cc1ccc(NC(=O)c2ccc(Cl)c(C(F)(F)F)c2)cc1 | 112 | 95.6% | 114% | 15% | 93.4% | 91.2% | 109% |
| O=C(c1ccc(Cl)cc1Cl)N1CCOCC1 | 92.3 | 104% | 102% | 97.6% | 93.8% | 106% | 110% |
| CC(C)=NNc1ncnc2c1ncn2C1OC(CO)C(O)C1O (stereo unspecified) | 43 | 18% | 9.33% (active) | 12.2% | 1.45% (active) | -10.2% (active) | 2.36% (active) |
| Nc1ccc2cc(S(=O)(=O)O)cc(O)c2c1N=Nc1ccc(F)cc1 | 102 | 113% | 104% | 111% | 93.4% | 102% | 107% |
| COc1ccc(-c2cc(-c3ccc(N(C)C)cc3)c(C#N)c(N3CCCC3)n2)cc1 | 74.4 | 90.4% | 94.4% | 103% | 67.7% | 83.6% | 95.4% |
| Nc1c(C(=O)Nc2ccccc2)sc2nc3c(cc12)CCCC3 | 66.6 | -30.6% (active) | 34.4% | 15.6% | 25.5% | 24.5% | 31.1% |
| COc1ccc(-c2nn(-c3cccc(NC(=O)c4ccc5c(c4)OCCO5)c3)cc2-c2ccncc2)cc1Cl | 34.2 | -61.8% (active) | 18.3% | 2.05% (active) | 15.3% | 46.5% | 9.37% (active) |
| CC(=O)[C@H]1CC[C@H]2[C@@H]3CCC4=CC(=O)C=C[C@]4(C)[C@H]3CC[C@]12C | 98 | 98.7% | 108% | 97.9% | 85.6% | 99.2% | 107% |
| COc1ccc(-c2nc3sc(-c4ccccc4)c(-c4ccccc4)n3c2/C=C/C(=O)c2ccccn2)cc1 | 85.5 | 90.6% | 91% | 62% | 67.2% | 90.9% | 83.6% |
| Oc1[nH]c2ccc(Cl)cc2c1/C=c1/ccc2c(c1)N=C(c1cc(F)cc(F)c1)N=2 | 81.9 | 1.43% (active) | 53.8% | 5.27% (active) | 52.2% | 86.2% | 44.4% |
